# The supplement of paper PMC6555819
# Test system: RARb:RXRa (NR concentration 270 nM, RXRa partner concentration 90 nM)
# Test: PBM binding z-score (relative to random genomic background probes); higher = stronger binding; sequences stand for … in GC…GCGATTGACAGCGTAGAATGAAGG
# How it was run: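 Binding z-scores were set against random background probes. The data came from custom Agilent 4×180K protein-binding microarrays carrying double-stranded probes with 34-nt variable regions, incubated 1 h with ligand-free nuclear receptor dimers. Partner-specific antibodies detected binding, and scanned fluorescence was regression-normalized.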
row,Sequence,PBM binding z-score
1,ATACCAAGGTGCTCGTGAGGTCGTTGATACTAAC,0.57
2,CCAACTAGGTCAAGGACAGTGAATCTCCGCACGC,3.98
3,GTAACGAGGGCAAGTTGATAGCAGAGTTTGATGG,2.58
4,TCTGCTAGGTCAGTTGGACAGCTAACGAGCTGCC,3.26
5,AGTCAAAGCTCAGGACGAGGTAACGTAAAGCACG,-0.0865
6,ACGTACGGGTCAACGAGGTTATAGCACGCGTATA,4.28
7,CCTTACGGGTCACTGACAGGTTAGAGCATTTGGA,3.95
8,CGAACTAGGTCATCCAGGACAGTCAATACATTGA,3.95
9,CAAACTAGGCCAAAGGTCAAAGTCGAGCCAACCA,5.26
10,CGTCCAAGGTCAATGTCAGTGAAAGAGACTCGAA,4.85
11,TCTATTACTTGAAGGGCAACCGACGAGTCCGTTT,1.59
12,TCTTGTAGATCAACAGGAGGTTAAGAACGATCGA,0.446
13,TCATATAGGTAAATGCTAGGTGAAAGTCCGATCT,0.642
14,TCTAGTTGGTCACGGAGGTCACACAAGACGGGTA,3.87
15,CGAACTAGGTCATCCAAGACAGTGAATACATTGA,3.95
16,TCTTATAGATCAACAGGAGGTTAAGAAAGATCGA,0.877
17,CGAACTAGGTCAGAACAGGAAAGTGAAGGATGAT,2.72
18,ATATGTAGGTTATCGCGTCATTCAGTTTGCGCAT,0.976
